The source of these data is ChEMBL document CHEMBL4513216, “Probing the Open Global Health Chemical Diversity Library for Multistage-Active Starting Points for Next-Generation Antimalarials” (ACS Infect Dis, 2020).

Molecules are shown by their SMILES. About 8,600 (12%) of roughly 69,000 compounds showed an effect of 50% or more. The entries come from a sample that favours strong results as a whole.

In this test the test system is Plasmodium berghei. Put plainly: Screen against P. berghei liver stage (PbLuc), transformed with Luciferase, at 10uM. The settings on record: tested at 10 uM. Type of test: functional, HepG2.
For the molecule `Cc1ccc(Sc2nccn(C)c2=O)cc1`, the INHIBITION worked out at -53.1%.

As for `Cc1cnn(CC2CCCN2C(=O)CCCc2nc(C)no2)c1` (configuration not stated), the INHIBITION was -45.8%. The result for `COC(=O)[C@H](CC(C)C)NC(=O)c1snnc1-c1ccc(OC)cc1` reads 24.1%. Turning to `COc1ccc(CC(=O)N2CCC3(CC2)CCN(CC(C)C)C3=O)cc1`, the INHIBITION came to 35.8%. The result for `COc1ccc2c(c1)C(C(=O)N(C)CCc1cnn(C)c1)CC(=O)N2` (configuration not stated) reads 82.3%; that for `CCn1cc(CN2C[C@@H]3CC[C@H]2CN(C(=O)C2CCC2)C3)cn1`, 4.15%. With `Cn1ccnc1CN1CCN(CC(O)c2ccc(F)cc2)CC1` (configuration not stated) the figure was -18%; with `N#Cc1cccc(CN2CCCC2Cn2cncn2)c1` (configuration not stated), 7.18%; with `CCn1ccnc1CN1CCCN(C(=O)c2cnc(C)cn2)CC1`, -4.16%. Consider `O=C(C1SCCc2sccc21)N1CC(O)C1` (configuration not stated), for which the INHIBITION was found to be 6.33%. Consider `O=c1[nH][nH]cc1-c1ccnc(NCCc2ccc(F)cc2)n1`, for which the INHIBITION is 20.4%. With `O=C(COCc1ccccc1)N1CCCn2cncc2C1` the figure was 14.5%. Take `O=C(NCCO)c1coc(CN2CCN(c3ccccc3F)CC2)n1`: the INHIBITION is 26.9%.

Consider `CCn1ccnc1CN1CCCC1C(=O)Nc1nccs1` (configuration not stated), for which the INHIBITION worked out at 72.2%. As for `Cc1ccc(OCCC(=O)N2CCC(c3nncn3C)CC2)c(C)c1`, the INHIBITION is on record as -17%. The result for `Cc1cccc(N2CCC3(CCN(C(=O)c4cccnc4)CC3)C2)n1` reads 19.5%. With `CN1CCC(n2nc(CC3CC3)nc2-c2ccc(F)cc2Cl)CC1` the figure was 34.9%; with `O=S(=O)(c1cccs1)N1CC[C@H]2[C@H]1CCN2c1ncccn1`, -27%; with `C[S+]([O-])CCNC(=O)N1CCN(c2cc(F)ccc2F)CC1` (configuration not stated), 0.348%. Consider `COc1ccnc(N2CCC3(CCCN(C(C)C)C3=O)C2)n1` (configuration not stated), for which the INHIBITION turned out to be 48.8%. The result for `Cc1nnc(NC(=O)NCc2ccc(OC(C)C)nc2)s1` reads 21.5%; that for `CC(C)CN(Cc1nc2c(cnn2C)c(=O)[nH]1)CC(C)C`, -33.55%.

On to `CN1CCN(c2ccc(Br)cc2NC(=O)c2ccco2)CC1`, for which the INHIBITION worked out at 46.3%.

With `CCn1c(C2CCNCC2)nn(CCn2ccc(C)n2)c1=O`, the INHIBITION is given as 21.1%. Consider `Cn1ncc2c1CCCC2NCc1cccc(OC2CCCC2)c1` (configuration not stated), for which the INHIBITION is reported as 50.5%. With `c1ccc(-n2cc(CNC3CCc4ncnn4C3)cn2)cc1` (configuration not stated) the figure was 11.6%; with `Cc1[nH]ccc1C(=O)N[C@H]1CN(CCO)C[C@@H]1C1CC1`, 9.89%; with `O=C(NCc1ccccc1F)C1=NOC2(CCNC2)C1` (configuration not stated), 7.65%. The result for `CS(=O)(=O)NCc1cncc2c1CCN(C(=O)c1ccccn1)C2` reads 16.4%. The result for `CCc1nn(C)c(Cl)c1CN1CCCC2(C1)CN(C)C(=O)O2` (configuration not stated) reads 14.9%. Regarding `Cn1cc(CNC2CCc3c(ccc(=O)n3Cc3cccnc3)C2)cn1` (configuration not stated), the INHIBITION was 55.7%. With `c1ccc(COC[C@@]23CCC[C@@H]2CN(Cc2ccccn2)C3)nc1` the figure was -7.94%. With `Cn1c(Cn2ncc(N3CCCCC3)cc2=O)nc2ccccc21` the figure was 40.3%.

Consider `Cn1ncc(-c2cc(-c3cccc(O)c3)nc(N)c2C#N)c1C1CC1`, for which the INHIBITION worked out at 80%. Take `CC(Cn1cccn1)NC(=O)N1CCN(Cc2cccnc2)CC1` (configuration not stated): the INHIBITION was found to be 74.6%. With `NC(=O)C1CCN(C(=O)C2SCCc3sccc32)CC1` (configuration not stated) the figure was 69.7%; with `CCc1nc(C)ncc1C(=O)N1CC(=O)N(C)c2ccccc21`, 28.7%; with `NCC(=O)N1CCCC1c1n[nH]cc1-c1ccccc1F` (configuration not stated), 10.9%.

In the case of `c1cc(N2CCCC2c2cnccn2)ncn1` (configuration not stated), the INHIBITION was -3.31%. On to `CC(=O)c1cccc(S(=O)(=O)NCc2cccnc2N(C)C)c1`, for which the INHIBITION is recorded as 42%. `Cc1nnsc1C(=O)NCCn1ccc(-c2ccncc2)n1`: the INHIBITION came to 61.5%. Turning to `O=C1N(Cc2cccnc2)CCC12CCCN(c1ncc(F)cn1)C2` (configuration not stated), the INHIBITION came out at -42%.

Turning to `CC(C)n1nc(CN(C)C)c2c1CN(CC1CC1)CC2`, the INHIBITION came to 20.1%. With `COc1ncccc1CNC(=O)c1c(C)oc(C)c1C`, the INHIBITION is listed as 5.1%. The result for `Cc1csc(CNC(=O)NC2CCCc3c2cnn3CCO)n1` (configuration not stated) reads 14%. The result for `Cc1cccc(C(C)CNC(=O)N2CCOCC3(CCOCC3)C2)c1` (configuration not stated) reads -7.36%; that for `Cc1cnc(N2CCC3(CC2)CC3C(=O)NCC2CC2)nc1` (configuration not stated), 16.9%.

For the molecule `CN(Cc1nc(COc2ccccc2)no1)CC1Cc2ccccc2O1` (configuration not stated), the INHIBITION came out at 8.07%.

As to `OCCNc1cc(-c2nccnc2N2CCCC2)c2cc[nH]c2n1`, the INHIBITION amounted to 37.7%. With `NC(=O)C1CCN(C(=O)NCCNc2ccccn2)CC1` the figure was 21.9%; with `CCc1nc(CN(C)C2CCN(Cc3ccc(Cl)s3)C2)no1` (configuration not stated), 36.4%; with `Cc1cccc(CN2C[C@H]3CCC[C@@]3(COCc3csc(C)n3)C2)n1`, -28.2%.

`CCOC[C@H]1CC[C@H]2[C@H](CCN2C(=O)c2ccncc2F)O1`: the INHIBITION was 41.4%. With `O=C(c1ccc(N2CCCC2)nn1)N1CCCC(n2ccnc2)C1` (configuration not stated) the figure was 29.2%; with `CC(C)c1cc(CSCCC(=O)O)no1`, -46.4%; with `COCCC(=O)N1CC2(CCN(c3ccccc3)C2)C1`, 12.1%. With `CCc1c(C)nn(CCNC(=O)c2cc(C3CC3)n[nH]2)c1C` the figure was -40.7%; with `CCOCC1CN(CCN(C)C)Cc2cnn(CC3CCCC3)c21` (configuration not stated), 41.2%. `Cc1cccc(CN2CCCC2c2cncc(Nc3nncs3)n2)c1` (configuration not stated): the INHIBITION worked out at 46.2%. The result for `Cc1ccc(-c2nc(CNC3CCc4ncnn4C3)no2)cc1` (configuration not stated) reads 0.411%. With `CC(C)OCCN(C)C(C)c1cccc(S(N)(=O)=O)c1` (configuration not stated) the figure was 26.3%; with `COCCn1c(=O)n(Cc2cccc(F)c2F)c2cc(C(=O)O)ccc21`, 55%. With `O=C([C@@H]1CCO[C@@H]2CCN(Cc3ccco3)C[C@H]21)N1CCCCO1` the figure was 29.8%; with `COCC(=O)N1CCC(c2n[nH]c3nccnc23)CC1`, -22.6%; with `Cc1c(CCC(=O)Nc2ccc(Br)cn2)cnn1C`, 15.2%.

In the case of `O=C(COc1ccccc1)NCC1CCN(Cc2ccsc2)CC1`, the INHIBITION amounted to 27%. For the molecule `c1ccc(-n2nnnc2NCc2ccc3c(c2)OCO3)cc1`, the INHIBITION is recorded as 64.5%. With `N#Cc1ccc(CN2CCCC2Cn2cccn2)cc1` (configuration not stated) the figure was 9.14%; with `COCCC(=O)N1CCCC1c1csc(Nc2ccccn2)n1` (configuration not stated), 30.8%. With `CC(C)=CCN1C[C@@H]2CC[C@H]1CN(Cc1cc(=O)[nH]c(=O)[nH]1)C2` the figure was 39%; with `O=C(NCCn1ccnc1)C1COCC(=O)N1Cc1ccccc1` (configuration not stated), 66.1%; with `Cn1cccc1C(=O)NCc1cnc2n1CCN(CC1CC1)C2`, -13%. The result for `N#CCCN(Cc1cccnc1)C(=O)c1cc(Cl)c[nH]1` reads 30.3%; that for `O=C(CC1CC1)N1CCc2ncc(Cn3cncn3)n2CC1`, 57.9%; that for `Cc1ccccc1-n1cc(-c2ccnc(NC(CO)C(C)C)n2)cn1` (configuration not stated), 95.7%. `COc1ccc(-c2ccnc(N)c2)c(C)c1`: the INHIBITION is on record as 29.1%. With `CCCOc1cccc(C(=O)Oc2cc(=O)n3cccc(C)c3n2)c1` the figure was 22.6%; with `CCN(CC)CCn1c(NC(=O)c2scnc2C)nc2ccccc21`, 59%. With `Cc1ccc(CNC(=O)c2cc(CN3CCC(O)CC3)on2)s1` the figure was 13.7%.

Take `O=C(c1cc2c(s1)CCC2)N1CCCC1c1noc(C2CC2)n1` (configuration not stated): the INHIBITION worked out at -56.7%. With `Cc1ccc2c(c1)[C@@H](CC(=O)N(C)C)CCO2` the figure was 14.5%; with `Cc1noc([C@@H]2C[C@H]3OCC[C@H]3N(S(=O)(=O)c3ccccc3)C2)n1`, -5.08%.

As to `CN(Cc1cnccn1)c1cncc(Br)c1`, the INHIBITION is listed as 45.9%. Consider `Cc1cc2n(n1)CC(CNCc1ccccc1-n1cccn1)CN2` (configuration not stated), for which the INHIBITION is -18.605%.

For `CC(C)Nc1ncnc2c1CCN(C(=O)CC1CCCC1)CC2`, the INHIBITION worked out at 18.3%. For `O=C(CCNC(=O)c1ccoc1)Nc1ccccc1F`, the INHIBITION was 21.9%.

As for `CC(C)(C)OC(=O)N1CCN(C(=O)CCn2cccn2)CC1`, the INHIBITION was determined as 38.05%. For `CCOc1cc(Cl)ccc1CNC(=O)c1ccc(=O)n(C)c1`, the INHIBITION is recorded as 39.3%. For the molecule `Cc1cc2cc(CNC3CCN(S(C)(=O)=O)CC3)oc2cc1C`, the INHIBITION is 49.6%.

In the case of `COCCNc1nc(C2CCCC2)nc2c1CCNCC2`, the INHIBITION came out at -39.9%. With `O=C1NC2(CCNCC2)CC1c1ccncc1` (configuration not stated) the figure was 33.4%; with `COCCCC1(CO)CCCN(Cc2ccc(F)c(OC)c2)C1` (configuration not stated), -58.9%; with `CCNS(=O)(=O)c1ccc(C)c(C(=O)N(C)Cc2ccco2)c1`, 26.8%.

On to `CCn1c(C2CCNCC2)nn(Cc2ccc(C(=O)NC)o2)c1=O`, for which the INHIBITION stood at 52.1%. With `O=C(NCCNC(=O)C1CCCCC1)NCCn1cccc1` the figure was 18.6%; with `O=C(O)CCc1ccc(S(=O)(=O)Nc2cnn(CC3CC3)c2)cc1`, 5.51%; with `Cn1c(CN2CCOC(CNc3cccnn3)C2)nnc1C1CC1` (configuration not stated), -16%. The result for `O=C1CC(c2ccncc2)C2(CCN(C(=O)c3ccnnc3)CC2)N1` (configuration not stated) reads 41.6%. With `COCCN1C[C@H]2CCC[C@@H](CNc3ncccn3)[C@H]2C1` the figure was 77.4%; with `CCn1cc(CN2C[C@@H]3CCCN3C[C@@H]2CCSC)cn1`, 24.4%; with `Cc1ncncc1C(=O)N1CCCC1c1c(C)nn(C)c1Cl` (configuration not stated), 1.78%.

On to `O=C(c1ccno1)N1CCc2ncnc(-c3ccncc3)c2CC1`, for which the INHIBITION is 35.5%.

`O=C(NCc1cnc2n1CCN(Cc1ccoc1)C2)c1ccno1`: the INHIBITION was found to be 63.8%. Consider `CC(C)c1nnc2n1CCN(Cc1nc3c(F)cccc3[nH]1)C2`, for which the INHIBITION is recorded as -65%. With `COCCC(=O)N1CCC2(CCN(Cc3ccc(OC)c(F)c3)C2)C1` (configuration not stated) the figure was -10.3%; with `CCCC1CCCN(C(=O)Nc2ccc(F)c(C(N)=O)c2)CC1` (configuration not stated), 53.8%.

On to `CC(c1ccccc1)N(C)C(=O)CN1CCCc2cc(F)cc(F)c21` (configuration not stated), for which the INHIBITION is recorded as 76.1%.
